Results on nine compounds are retold here after PubChem BioAssay (Tox21).

Structures are written as SMILES. Inconclusive results are not listed. Activity calls are given as the source filed them. Unless noted, the call rests on the fitted dose curve.

Assay [1] in a line: qHTS assay to identify small molecule antagonists of the sonic hedgehog signaling (Shh) pathway (AID 1259369). Further: nearly all actives have a fitted effect of over 45% in size. Further: potency means the concentration at half of the fitted maximal effect. The procedure, abridged:
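Screening used 3T3Gli1-Luc cells at 2,000 per well, compounds delivered in DMSO, and conditioned medium as agonist stimulus; plates incubated 24hr at 37 C and 5% CO2 before a 30min luciferase step.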
(In general: Quantitative high-throughput screening tests each substance at several concentrations.)

Assay [2] concerns the target Estrogen receptor beta (Homo sapiens) (UniProt Q92731). The assay is described as follows: qHTS assay to identify small molecule agonists of the estrogen receptor beta (ER-beta) signaling pathway (AID 1259377; active means well fitted activation curve with a large enough effect in the signal ratio in the repeat runs, not every such curve was filed as active; the % refers to the signal ratio). The procedure, abridged:
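Ratiometric beta-lactamase FRET read-out came after 2 h substrate loading at room temperature. It followed 16 h compound treatment at 37C of GripTite HEK293T cells carrying a UAS-bla reporter, plated in 2% charcoal-stripped FBS medium.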

The target is the same in assay [3]. The assay is described as follows: qHTS assay to identify small molecule antagonists of the estrogen receptor beta (ER-beta) signaling pathway (AID 1259378; active means well fitted inhibition curve with a large enough effect in the signal ratio in the repeat runs, not every such curve was filed as active; the % refers to the signal ratio; further: potency means the concentration at half of the fitted maximal effect). The procedure, abridged: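 ER-beta-UAS-bla HEK293T cells in 2% charcoal-stripped FBS medium treated with compound plus 1nM final 17-beta-estradiol for 16 hr at 37C. Beta-lactamase reporter read by FRET substrate fluorescence after 2 hours at room temperature.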

The nature of assay [4]: qHTS assay to identify small molecule agonists of the androgen receptor (AR) signaling pathway in the presence of an antagonist - cell viability counter screen (AID 1259379; active means well fitted curve in the direction sought with a large enough effect in the repeat runs; an effect the other way counts as inactive or inconclusive; further: nearly all actives have a fitted effect of over 25% in size; further: potency means the concentration at half of the fitted maximal effect). The procedure, abridged:
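In MDA-kb2 cells (human breast carcinoma, MMTV-luciferase), compounds at 15 concentrations plus 3.0uM nilutamide; 16 hr, 37C, 0% CO2; CellTiter-Fluor fluorescence read for viability.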

Assay [5] can be described thus: qHTS assay to identify small molecule antagonists of the estrogen receptor beta (ER-beta) signaling pathway - cell viability counter screen (AID 1259382; active means well fitted curve in the direction sought with a large enough effect in the repeat runs; an effect the other way counts as inactive or inconclusive; further: series mostly up to about 92 µM; nearly all actives have a fitted effect of over 55% in size). The procedure, abridged:
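Tox21 10K library tested in qHTS format on ER-beta-bla HEK293T cells stimulated with 1nM E2; 16 hr treatment at 37C. Same-well CellTiter-Glo luminescence served as the cell viability measure.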

Assay [6] deals with Estrogen receptor (Homo sapiens) (UniProt P03372). Description: qHTS assay to identify small molecule agonists of the estrogen receptor alpha (ER-alpha) signaling pathway in the presence of an antagonist (AID 1259383). Further: top concentration of the series differs between compounds; nearly all actives have a fitted effect of over 15% in size. The essentials: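 In VM7Luc4E2 cells, 4,000 per well, compounds at 15 concentrations were co-incubated 22hr at 37C with 10.0nM final ICI-182,780. Luminescence from the stably transfected 4×ERE-luciferase reporter was recorded 30min after ONE-Glo addition.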

Assay [7] can be described thus: qHTS assay to identify small molecule agonists or antagonists of the thyroid stimulating hormone receptor (TSHR) signaling pathway - wild type cell line counter screen (AID 1259384). The procedure, abridged: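 Wild-type Hek293 cells, 800/well, 18 h at 37C, then compound with Ro20-1724 for 30 min RT. cAMP by HTRF (cAMP-d2/anti-cAMP cryptate), 1 h RT, fluorescence read. 15 concentrations, triplicates.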

In assay [8] the target is Thyrotropin receptor (Homo sapiens) (UniProt P16473). Description: qHTS assay to identify small molecule antagonists of the thyroid stimulating hormone receptor (TSHR) signaling pathway (AID 1259385). Further: nearly all actives have a fitted effect of over 20% in size. The procedure, abridged: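 TSHR-HEK293 cells (800/well) plated 18 h, then compounds with Ro20-1724 and TSH at 1.5 ng/mL final, 30 min at room temperature. cAMP quantified by HTRF (cAMP-d2/anti-cAMP-cryptate, 1 h); 15 concentrations in triplicate.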

The nature of assay [9]: qHTS assay to identify small molecule agonists of the estrogen receptor alpha (ER-alpha) signaling pathway in the presence of an antagonist - cell viability counter screen (AID 1259386; active means well fitted curve in the direction sought with a large enough effect in the repeat runs; an effect the other way counts as inactive or inconclusive;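 further: cells exposed to compounds for 22 h at 37 °C before the viability read; nearly all actives have a fitted effect of over 30% in size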; further: potency means the concentration at half of the fitted maximal effect). The essentials:
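Fluorescent CellTiter-Fluor viability signal from VM7Luc4E2 cells, with the reagent added during the final hour of a 22hr compound exposure at 37C in the presence of 10.0nM ICI-182,780.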

Assay [10] has as its target Progesterone receptor (Homo sapiens) (UniProt P06401). Description: qHTS assay to identify small molecule agonists of the progesterone receptor (PR) signaling pathway (AID 1346784). Further: nearly all actives have a fitted effect of over 30% in size. Further: potency means the concentration at half of the fitted maximal effect. The essentials:
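Agonist qHTS: compounds pinned onto 3,000 PR-UAS-bla HEK 293T cells per well in charcoal-stripped serum medium, 16hr at 37C, then beta-lactamase activity measured by LiveBLAzer FRET fluorescence after 2 hours at room temperature.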

Assay [11] in a line: qHTS assay to identify small molecule antagonists of the progesterone receptor (PR) signaling pathway - cell viability counter screen (AID 1346798; active means well fitted curve in the direction sought with a large enough effect in the repeat runs; an effect the other way counts as inactive or inconclusive; further: series mostly up to about 92 µM; nearly all actives have a fitted effect of over 50% in size). The essentials: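 Cytotoxicity read as CellTiter-Glo luminescence (30 min, room temperature) in the same wells as the beta-lactamase readout. HEK293T PR-UAS-bla cells in charcoal-stripped 2% FBS received compound and R5020, then 16 h at 37C, 5% CO2.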

The nature of assay [12]: qHTS assay to identify small molecule antagonists of the TGF-beta/Smad signaling pathway - cell viability counter screen (AID 1346824; active means well fitted curve in the direction sought with a large enough effect in the repeat runs; an effect the other way counts as inactive or inconclusive; further: nearly all actives have a fitted effect of over 50% in size). The procedure, abridged:
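SBE-bla HEK 293T cells, incubated overnight, then compound plus 0.25 ng/mL TGF-beta1 (stock added) for 5 hr at 37 C. Viability was read in the same wells by CellTiter-Glo luminescence after 30 min at room temperature.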

The nature of assay [13]: qHTS assay to identify small molecule agonists of the TGF-beta/Smad signaling pathway - cell viability counter screen (AID 1346829; active means well fitted curve in the direction sought with a large enough effect in the repeat runs; an effect the other way counts as inactive or inconclusive; further: top concentration of the series differs between compounds; nearly all actives have a fitted effect of over 45% in size). The essentials: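 HEK 293T SBE-bla line, 5 hr compound exposure at 37 C, multiplexed CellTiter-Glo viability read by luminescence.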
The nature of assay [14]: qHTS assay to identify small molecule agonists of the TGF-beta/Smad signaling pathway (AID 1346859; active means well fitted activation curve with a large enough effect in the signal ratio in the repeat runs, not every such curve was filed as active; the % refers to the signal ratio; further: series mostly up to about 77 µM). The procedure, abridged: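 Fluorescence (ex 405 nm; em 460 and 530 nm) was read 2 h after LiveBLAzer FRET substrate at RT. The preceding compound treatment of overnight-plated SBE-bla HEK293T cells lasted 5 h at 37 C.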
Assay [15] addresses Thyrotropin-releasing hormone receptor (Homo sapiens) (UniProt P34981). The assay is described as follows: qHTS assay to identify small molecule antagonists of the thyrotropin-releasing hormone receptor (TRHR) signaling pathway (AID 1346877; active means well fitted inhibition curve with a large enough effect in the repeat runs, not every such curve was filed as active; further: series mostly up to about 51 µM). The essentials:
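In this cell-based calcium flux format, HEK293 cells expressing TRHR received test compound for 5 min before the agonist TRH (1 nM final). Dye loading lasted 2 h at 37 °C.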

For assay [16] the target is unchanged. The assay is described as follows: qHTS assay to identify small molecule agonists of the thyrotropin-releasing hormone receptor (TRHR) signaling pathway (AID 1346891). Further: series mostly up to about 58 µM. The essentials: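 Agonist-mode intracellular calcium readout: kinetic fluorescence over 3 min at 1 s intervals after compound addition to TRHR-HEK293 cells (18 h seeded, 2 h dye-loaded at 37 C). Fifteen concentrations, triplicates.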

Assay [17] can be described thus: qHTS assay to identify small molecule agonists of the estrogen receptor beta (ER-beta) signaling pathway - cell viability counter screen (AID 1259380; active means well fitted curve in the direction sought with a large enough effect in the repeat runs; an effect the other way counts as inactive or inconclusive; further: nearly all actives have a fitted effect of over 30% in size; further: potency means the concentration at half of the fitted maximal effect). The procedure, abridged: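 Viability of ER-beta-UAS-bla HEK293T cells was determined by CellTiter-Glo luminescence following 16 hr treatment with test compounds at 37C.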
Assay [18] in a line: qHTS assay to identify small molecule agonists of the progesterone receptor (PR) signaling pathway - cell viability counter screen (AID 1346799). Further: nearly all actives have a fitted effect of over 45% in size. The essentials: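 Cytotoxicity measured by CellTiter-Glo luminescence (30 min, RT) in the same wells as the PR beta-lactamase agonist read. Those HEK293T cells had 16 h compound treatment at 37 C in 2% charcoal-stripped FBS medium.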

Assay [19] has as its target Progesterone receptor (Homo sapiens) (UniProt P06401). Description: qHTS assay to identify small molecule antagonists of the progesterone receptor (PR) signaling pathway (AID 1346795; active means well fitted inhibition curve with a large enough effect in the signal ratio in the repeat runs, not every such curve was filed as active; the % refers to the signal ratio; further: potency means the concentration at half of the fitted maximal effect). The essentials:
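Antagonist mode with agonist R5020 at 1 nM final and 16 hr incubation at 37C. Reporter was beta-lactamase driven by UAS in HEK293T (PR-UAS-bla), 2% charcoal-stripped serum; signal from LiveBLAzer FRET substrate, 2 hr at room temperature.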

Chain of Estrogen receptor (Homo sapiens) (P03372 whole entry, looked up): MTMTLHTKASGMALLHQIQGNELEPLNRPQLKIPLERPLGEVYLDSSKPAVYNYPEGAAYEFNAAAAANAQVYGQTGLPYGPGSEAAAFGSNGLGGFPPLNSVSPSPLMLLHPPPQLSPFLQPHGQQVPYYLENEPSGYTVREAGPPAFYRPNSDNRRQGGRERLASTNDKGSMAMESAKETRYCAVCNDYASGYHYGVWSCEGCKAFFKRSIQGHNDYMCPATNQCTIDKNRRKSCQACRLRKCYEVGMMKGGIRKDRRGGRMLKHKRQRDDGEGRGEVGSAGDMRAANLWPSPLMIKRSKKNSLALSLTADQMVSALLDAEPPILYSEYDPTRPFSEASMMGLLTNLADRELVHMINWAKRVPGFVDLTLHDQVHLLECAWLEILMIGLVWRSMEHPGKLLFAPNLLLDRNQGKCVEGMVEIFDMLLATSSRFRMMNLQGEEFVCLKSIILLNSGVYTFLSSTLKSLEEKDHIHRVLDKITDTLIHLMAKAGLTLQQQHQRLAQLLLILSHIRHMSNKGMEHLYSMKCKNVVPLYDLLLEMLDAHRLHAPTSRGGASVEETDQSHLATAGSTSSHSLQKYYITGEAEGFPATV
Chain of Progesterone receptor (Homo sapiens) (P06401 whole entry, looked up): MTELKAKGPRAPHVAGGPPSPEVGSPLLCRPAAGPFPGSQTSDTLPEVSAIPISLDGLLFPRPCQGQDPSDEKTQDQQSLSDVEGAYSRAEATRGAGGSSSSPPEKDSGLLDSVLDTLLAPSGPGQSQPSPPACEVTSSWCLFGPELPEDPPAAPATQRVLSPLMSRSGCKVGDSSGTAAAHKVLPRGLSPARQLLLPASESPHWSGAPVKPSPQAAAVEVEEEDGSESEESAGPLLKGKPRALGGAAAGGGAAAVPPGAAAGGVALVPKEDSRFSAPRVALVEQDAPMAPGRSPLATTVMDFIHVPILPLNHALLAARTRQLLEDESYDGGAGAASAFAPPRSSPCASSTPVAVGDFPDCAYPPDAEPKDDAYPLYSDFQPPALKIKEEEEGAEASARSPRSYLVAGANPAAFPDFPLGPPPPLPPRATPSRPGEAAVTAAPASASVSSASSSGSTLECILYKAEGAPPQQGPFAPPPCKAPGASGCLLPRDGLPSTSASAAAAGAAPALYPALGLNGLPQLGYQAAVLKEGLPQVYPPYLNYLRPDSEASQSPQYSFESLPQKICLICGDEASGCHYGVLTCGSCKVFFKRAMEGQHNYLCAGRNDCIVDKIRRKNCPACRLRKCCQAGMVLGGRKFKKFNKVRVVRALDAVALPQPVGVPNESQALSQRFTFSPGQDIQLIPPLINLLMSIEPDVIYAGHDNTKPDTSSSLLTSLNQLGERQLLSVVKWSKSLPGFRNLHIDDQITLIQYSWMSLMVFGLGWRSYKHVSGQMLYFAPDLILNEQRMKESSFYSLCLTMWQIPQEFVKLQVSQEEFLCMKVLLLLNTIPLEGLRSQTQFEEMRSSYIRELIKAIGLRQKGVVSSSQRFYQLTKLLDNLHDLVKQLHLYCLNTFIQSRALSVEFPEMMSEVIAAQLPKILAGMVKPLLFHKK
Chain of Thyrotropin-releasing hormone receptor (Homo sapiens) (P34981 whole entry, looked up): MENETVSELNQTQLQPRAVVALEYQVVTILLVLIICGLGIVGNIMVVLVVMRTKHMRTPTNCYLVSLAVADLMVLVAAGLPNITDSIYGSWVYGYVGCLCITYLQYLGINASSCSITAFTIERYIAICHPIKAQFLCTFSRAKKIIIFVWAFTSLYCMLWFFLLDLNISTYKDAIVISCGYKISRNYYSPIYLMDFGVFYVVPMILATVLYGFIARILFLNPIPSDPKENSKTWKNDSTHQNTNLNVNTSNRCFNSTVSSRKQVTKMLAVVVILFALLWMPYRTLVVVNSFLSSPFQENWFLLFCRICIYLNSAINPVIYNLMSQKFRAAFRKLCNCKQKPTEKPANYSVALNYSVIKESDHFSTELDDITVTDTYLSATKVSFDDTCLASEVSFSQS
Chain of Estrogen receptor beta (Homo sapiens) (Q92731 whole entry, looked up): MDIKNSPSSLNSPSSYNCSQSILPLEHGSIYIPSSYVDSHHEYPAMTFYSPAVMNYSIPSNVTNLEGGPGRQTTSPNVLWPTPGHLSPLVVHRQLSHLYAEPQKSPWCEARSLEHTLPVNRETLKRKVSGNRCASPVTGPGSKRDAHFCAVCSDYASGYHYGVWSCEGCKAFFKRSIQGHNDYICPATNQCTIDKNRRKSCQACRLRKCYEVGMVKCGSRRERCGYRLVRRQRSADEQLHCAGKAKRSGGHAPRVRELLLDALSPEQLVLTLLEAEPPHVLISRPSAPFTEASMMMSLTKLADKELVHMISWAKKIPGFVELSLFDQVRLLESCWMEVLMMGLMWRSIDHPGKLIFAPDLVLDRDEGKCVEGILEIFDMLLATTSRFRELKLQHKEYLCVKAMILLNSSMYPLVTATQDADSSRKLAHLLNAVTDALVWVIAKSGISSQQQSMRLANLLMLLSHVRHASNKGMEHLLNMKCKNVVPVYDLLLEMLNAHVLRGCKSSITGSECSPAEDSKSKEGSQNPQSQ
Chain of Thyrotropin receptor (Homo sapiens) (P16473 whole entry, looked up): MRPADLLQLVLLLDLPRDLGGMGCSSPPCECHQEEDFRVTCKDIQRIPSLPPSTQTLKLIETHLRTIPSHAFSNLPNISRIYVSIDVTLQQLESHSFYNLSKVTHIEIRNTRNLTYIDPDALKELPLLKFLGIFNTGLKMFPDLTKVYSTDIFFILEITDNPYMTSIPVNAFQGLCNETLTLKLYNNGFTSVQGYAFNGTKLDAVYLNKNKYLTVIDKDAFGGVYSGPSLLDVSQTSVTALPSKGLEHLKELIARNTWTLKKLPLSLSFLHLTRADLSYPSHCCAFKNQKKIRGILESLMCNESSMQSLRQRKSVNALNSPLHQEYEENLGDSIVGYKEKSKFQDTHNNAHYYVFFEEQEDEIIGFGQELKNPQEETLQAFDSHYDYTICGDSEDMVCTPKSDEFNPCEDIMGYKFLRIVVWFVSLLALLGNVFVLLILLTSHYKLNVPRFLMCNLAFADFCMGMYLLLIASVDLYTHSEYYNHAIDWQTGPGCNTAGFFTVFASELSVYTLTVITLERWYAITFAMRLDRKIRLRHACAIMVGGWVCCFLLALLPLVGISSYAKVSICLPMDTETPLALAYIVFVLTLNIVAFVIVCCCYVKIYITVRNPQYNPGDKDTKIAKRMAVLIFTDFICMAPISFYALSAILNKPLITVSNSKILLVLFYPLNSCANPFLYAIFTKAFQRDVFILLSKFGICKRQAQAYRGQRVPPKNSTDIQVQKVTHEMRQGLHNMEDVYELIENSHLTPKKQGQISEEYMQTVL

On to `CCNC(=O)N1CCN(CCCC(c2ccc(F)cc2)c2ccc(F)cc2)CC1`, for which the Potency in assay [1] is 3.35 µM (active); in assay [3] it was 21.1 µM (active); in [4], 26.6 µM (active); in assay [9] it was 23.7 µM (active). Further, the Potency entry in assay [2], in assay [5], in assay [6], in assay [8], in assay [10] and in assay [11] was “inactive” in each case. The call in assay [7], in [12], in assay [13], in [14] and in assay [15] was inactive.

Regarding `CC1(C)O[C@@H]2C[C@H]3[C@@H]4CCC5=CC(=O)C=C[C@]5(C)[C@H]4[C@@H](O)C[C@]3(C)[C@]2(C(=O)CO)O1`, the Potency result in assay [1], in [2], in assay [3], in assay [4], in assay [5] and in assay [6] was “inactive” throughout. In addition, the Potency result in [8], in assay [11] and in assay [16] was “inactive” in each case. The compound was called inactive in assay [7], in assay [12], in assay [13] and in assay [15]. The Potency in assay [10] is 0.133 µM (active).

In the case of `CCOc1cc(N)c(Cl)cc1C(=O)NCC1CN(Cc2ccc(F)cc2)CCO1` (stereo unspecified), the Potency entry in [1], in assay [2], in assay [4], in assay [5], in assay [6] and in assay [8] was “inactive” each time. Further, the Potency result in assay [10], in [11] and in assay [18] was “inactive” in each case. In addition, the Potency in assay [17] is 2.37 µM (active). Further, the call in assay [7], in assay [12], in [13] and in assay [14] was inactive.

As for `CCC(Cc1ccccc1)(C(=O)c1ccc(N2CCOCC2)cc1)N(C)C` (stereo unspecified), the Potency was 19.3 µM (active) in assay [1] and 48.6 µM (active) in assay [19]. Moreover, the Potency entry in [2], in [3], in [5], in [6], in assay [8] and in assay [10] was “inactive” each time. In addition, the Potency result in assay [16] is “inactive”. The call in assay [7], in assay [13], in [14] and in assay [15] was inactive.

As for `CC(=N\O)/C(C)=N/O`, the Potency result in assay [1], in [2], in assay [3], in assay [4], in assay [17] and in [5] was “inactive” throughout. For the same compound, the Potency entry in assay [8], in assay [9] and in assay [10] was “inactive” each time. Moreover, the result in [12], in [13], in assay [14] and in [15] was inactive.

Turning to `Cc1ccc(/C=N/n2c(-c3ccccc3)csc2=S)cc1`, the Potency entry in assay [1], in [2], in assay [4], in [5], in assay [8] and in assay [9] was “inactive” each time. The Potency result in assay [10] and in [16] was “inactive” in each case. For the same compound, the Potency in assay [3] was 7.5 µM (active). The outcome in [7], in [14] and in assay [15] was inactive.

Take `CC(=O)N(c1onc(C)c1C)S(=O)(=O)c1ccc(N)cc1`: the Potency result in assay [1], in assay [2], in assay [3], in assay [4], in [5] and in assay [6] was “inactive” in each case. The Potency result in assay [9], in assay [10], in assay [19], in [11] and in [18] was “inactive” throughout. Moreover, the compound was classed as inactive in assay [7], in assay [12], in assay [13] and in assay [14].

Consider `c1cc[c]([Bi]([c]2ccccc2)[c]2ccccc2)cc1`, for which the Potency in assay [1] is 13.7 µM (active). For the same compound, the Potency entry in [2], in assay [4], in assay [17], in assay [5], in assay [6] and in assay [8] was “inactive” throughout. In addition, the outcome in assay [7], in [12], in assay [13], in [14] and in assay [15] was inactive.

Take `Nc1nc(Cl)nc2c1ncn2[C@@H]1O[C@H](CO)[C@@H](O)[C@@H]1F`: the Potency in assay [1] was 0.841 µM (active). For the same compound, the Potency result in [2], in assay [4], in assay [17], in assay [5], in assay [6] and in [8] was “inactive” in each case. The Potency entry in assay [9], in assay [10], in assay [19], in [11], in assay [18] and in [16] was “inactive” throughout. The outcome in assay [7], in assay [12], in [13], in assay [14] and in assay [15] was inactive.
